Unmarked numbers belong to inactive results.
Tested on: Vero E6 infected with SARS-CoV-2
Assay: inhibition of SARS-CoV-2 cytopathic effect; higher = more antiviral protection, active = above 15
Details: 48 h

`COc1ccc(S(=O)(=O)N2c3ccc(Cl)cc3[C@](O)(c3ccccc3Cl)[C@@H]2C(=O)N2CCC[C@H]2C(N)=O)cc1OC` [relcovaptan] was tested, and the “inhibition of SARS-CoV-2 cytopathic effect” value (“inhibition” for short) (1 nM) was -0.27%, the “inhibition” value (8.33 nM) was -0.84% and the “inhibition” value (100 nM) was 0.53%. For the same compound, the “inhibition” value (833.33 nM) was 1.63% and the “inhibition” value (10000 nM) was 2.72%.
For `N=C(NCCC[C@H](N)C(=O)O)N[N+](=O)[O-]` [NG-nitro-arginine], the “inhibition” value (1 nM) was 4.03%, the “inhibition” value (8.33 nM) was -0.95% and the “inhibition” value (100 nM) was -0.93%. For the same compound, the “inhibition” value (833.33 nM) was 0.27% and the “inhibition” value (10000 nM) was -0.46%.
In the case of `CN1C(=O)N(c2ccc(C#N)c(C(F)(F)F)c2)C(=O)[C@]1(CO)c1ccccc1` [GLPG0492-R-enantiomer], the “inhibition” value (1 nM) is reported as 2.05%, the “inhibition” value (8.33 nM) is reported as 2.68% and the “inhibition” value (100 nM) is reported as 0.3%. The “inhibition” value (833.33 nM) was 1.61% and the “inhibition” value (10000 nM) was 2.02%.
In the case of `Nc1nc(N)nc(NC2CC2)n1` [cyromazine], the “inhibition” value (1 nM) is reported as -2.63%, the “inhibition” value (8.33 nM) is reported as -0.52% and the “inhibition” value (100 nM) is reported as 2.15%. For the same compound, the “inhibition” value (833.33 nM) was 2.37% and the “inhibition” value (10000 nM) was 0.6%.
For `O=C(NC1CCN(CCCCC2(C(=O)NCC(F)(F)F)c3ccccc3-c3ccccc32)CC1)c1ccccc1-c1ccc(C(F)(F)F)cc1` [lomitapide], the “inhibition” value (1 nM) was 0.13%, the “inhibition” value (8.33 nM) was -1.36% and the “inhibition” value (100 nM) was 0.35%. For the same compound, the “inhibition” value (833.33 nM) was -1.45% and the “inhibition” value (10000 nM) was 20.9% (active).
`CCN(CC)CCNC(=O)c1cc(Cl)c(N)cc1OC` [metoclopramide] was tested, and the “inhibition” value (1 nM) was -0.44%, the “inhibition” value (8.33 nM) was 0.96% and the “inhibition” value (100 nM) was 0.31%. The “inhibition” value (833.33 nM) was -0.29% and the “inhibition” value (10000 nM) was -1.37%.
In the case of `C=CC(=O)Nc1cccc(Nc2nc(Nc3ccc(NC4CN(CCF)C4)cc3OC)ncc2C(F)(F)F)c1`, the “inhibition” value (1 nM) is reported as 0.89%, the “inhibition” value (8.33 nM) is reported as 1.87% and the “inhibition” value (100 nM) is reported as 7.9%. The “inhibition” value (833.33 nM) was -5.81% and the “inhibition” value (10000 nM) was -24.6%.
In the case of `Cn1cc(-c2cnn3c(N)c(Br)c([C@@H]4CCCNC4)nc23)cn1`, the “inhibition” value (1 nM) is reported as 0.61%, the “inhibition” value (8.33 nM) is reported as 0.92% and the “inhibition” value (100 nM) is reported as 2.32%. The “inhibition” value (833.33 nM) was 2.1% and the “inhibition” value (10000 nM) was 0.48%.
With `O=C(O)c1ccc(-c2ccc3cc(O)c(C45CC6CC(CC(C6)C4)C5)cc3c2)cc1` the “inhibition” value (1 nM) was 5.35%, the “inhibition” value (8.33 nM) was 1.59% and the “inhibition” value (100 nM) was 3.64%. For the same compound, the “inhibition” value (833.33 nM) was 3.49% and the “inhibition” value (10000 nM) was 5.63%.
`Nc1ccc(S(=O)(=O)c2ccc(N)cc2)cc1` [dapsone] was tested, and the “inhibition” value (1 nM) was -2.51%, the “inhibition” value (8.33 nM) was 2.16% and the “inhibition” value (100 nM) was 0.46%. For the same compound, the “inhibition” value (833.33 nM) was 11.1% and the “inhibition” value (10000 nM) was 1.03%.
In the case of `O=C1c2c(O)cccc2C([C@@H]2O[C@H](CO)[C@@H](O)[C@H](O)[C@H]2O)c2cc(CO)cc(O)c21` (stereo not given in full) [aloin], the “inhibition” value (1 nM) is reported as -0.62%, the “inhibition” value (8.33 nM) is reported as 0.1% and the “inhibition” value (100 nM) is reported as -0.43%. The “inhibition” value (833.33 nM) was 1.27% and the “inhibition” value (10000 nM) was 1.29%.
`O=C(CC(c1ccccc1)c1ccccc1)N1CCN(C(c2ccccc2)c2ccccc2)CC1` was tested, and the “inhibition” value (1 nM) was -0.56%, the “inhibition” value (8.33 nM) was -1.82% and the “inhibition” value (100 nM) was -3.93%. For the same compound, the “inhibition” value (833.33 nM) was 1.53% and the “inhibition” value (10000 nM) was 3.27%.
For `Cc1c(O)c(=O)ccn1C` [deferiprone], the “inhibition” value (1 nM) was 0.05%, the “inhibition” value (8.33 nM) was 0.64% and the “inhibition” value (100 nM) was 1.45%. For the same compound, the “inhibition” value (833.33 nM) was 3.35% and the “inhibition” value (10000 nM) was 0.91%.
`O=C(/C=C\n1cnc(-c2cc(C(F)(F)F)cc(C(F)(F)F)c2)n1)NNc1cnccn1` [selinexor] was tested, and the “inhibition” value (1 nM) was -0.07%, the “inhibition” value (8.33 nM) was -3.07% and the “inhibition” value (100 nM) was -7.87%. The “inhibition” value (833.33 nM) was -8.61% and the “inhibition” value (10000 nM) was -8.85%.
With `CC(C)(C(=O)NCC(F)(F)C(F)(F)F)C(=O)N[C@@H]1C(=O)Nc2ccccc2-c2ccccc21` the “inhibition” value (1 nM) was -4.06%, the “inhibition” value (8.33 nM) was -4.36% and the “inhibition” value (100 nM) was -4.95%. For the same compound, the “inhibition” value (833.33 nM) was -5.35% and the “inhibition” value (10000 nM) was -3.87%.
In the case of `CCOC(=O)[C@H](C)C[C@@H](Cc1ccc(-c2ccccc2)cc1)NC(=O)CCC(=O)O` [sacubitril], the “inhibition” value (1 nM) is reported as -3.45%, the “inhibition” value (8.33 nM) is reported as -0.1% and the “inhibition” value (100 nM) is reported as -1.3%. The “inhibition” value (833.33 nM) was -3.34% and the “inhibition” value (10000 nM) was 2.18%.
`CNC[C@H](O)c1cccc(O)c1` [phenylephrine] was tested, and the “inhibition” value (1 nM) was 0.59%, the “inhibition” value (8.33 nM) was 1.75% and the “inhibition” value (100 nM) was -0.82%. The “inhibition” value (833.33 nM) was 0.14% and the “inhibition” value (10000 nM) was -0.09%.
`CC1(C)OC(=O)NC1=O` [dimethadione] was tested, and the “inhibition” value (1 nM) was -1.41%, the “inhibition” value (8.33 nM) was -1.5% and the “inhibition” value (100 nM) was 0.11%. The “inhibition” value (833.33 nM) was 0.78% and the “inhibition” value (10000 nM) was 0.15%.

Reference: the supplement of paper PMC13380429
